“And” between values parts separate entries of the source, which are not always exact repeats. Equal values may be shown once. Results filed as inconclusive are left out. The source made the active and inactive calls. The call rests on the fitted dose curve.

The nature of one experiment: qHTS Assay for Lipid Storage Modulators (AID 1519). On activity change, negative = inhibition: on the % scale 0 is the no-effect control and ±100 the full control effect. The conditions noted are these: Drosophila S3 cells, BODIPY lipid droplet/cell ratio, laser cytometry; at 25.7 µM (top of the series); cells loaded with oleic acid. An outline of the steps: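 Cells seeded at 5,000 per well were treated with compounds over a concentration series and loaded with oleic acid (400 uM, as added). Lipid droplet fluorescence (488 nm excitation, 500-530 nm channel) was read by laser-scanning cytometry and normalized to 20 uM Triacsin C.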
As for `O=c1ccc2cc(O)c(O)cc2o1`, the activity change, negative = inhibition was -3.37% (inactive).
On to `Cc1[nH]ccc2c1[nH]c1cc(=O)ccc12`, for which the activity change, negative = inhibition is -0.514% (inactive).
On the same count and under the same terms, the same measure for `COc1cc2ccc(=O)oc2cc1O`: -4.36% (inactive).
Take `CC[C@@]12CCCN3CCc4c(n(c5ccccc45)[C@](O)(C(=O)OC)C1)[C@H]32`: the activity change, negative = inhibition is -1.27% (inactive) and -2.91% (inactive).
On the same count and under the same terms, the same measure for `N[C@H](Cn1ccc(=O)c(O)c1)C(=O)O`: -2.4% (inactive); for `CC(=O)Oc1ccccc1C(=O)Oc1ccccc1C(=O)O`: -1.86% (inactive).

Staying with this experiment, now noted: Drosophila S3 cells, BODIPY lipid droplet/cell ratio, laser cytometry; at 57.5 µM (top of the series); cells loaded with oleic acid.
`COc1ccc2[nH]cc(CCNc3ncnc4ccc(-c5ccc6c(c5)OCO6)cc34)c2c1`: the activity change, negative = inhibition is 2.76% (inactive).
For the compound `COc1cccc(-c2cc(NCCc3c[nH]c4ccc(OC)cc34)ncn2)c1`, the activity change, negative = inhibition was 7.02% (inactive).
Same read-out and setting: the same measure for `Nc1ccc(C(=O)O)c(O)c1` (tested in a mixture with another compound): 15.3% (inactive); for `COc1ccccc1CNc1ncnc2ccc(-c3ccccc3C#N)cc12`: -1.18% (inactive).
`Cc1ccccc1-c1ccc2ncnc(N(C)C)c2c1`: the activity change, negative = inhibition is 1.72% (inactive).
Still for that read-out and setting: the same measure for `O=c1ccc2cc(O)c(O)cc2o1`: -7.91% (inactive).
`CCCCCC/C=C\CCCCCCCc1cccc(O)c1C(=O)O`: the activity change, negative = inhibition was 8.36% (inactive).
With `COC(=O)c1c(C)cc(OC(=O)c2c(C)cc(O)c(C=O)c2O)c(C)c1O`, the activity change, negative = inhibition was -6.06% (inactive).
On to `Cc1[nH]ccc2c1[nH]c1cc(=O)ccc12`, for which the activity change, negative = inhibition was 6.27% (inactive).
For the compound `C=CCc1ccc(OC(=O)c2ccccc2)c(OC)c1`, the activity change, negative = inhibition is 6.62% (inactive).
On the same count and under the same terms, the same measure for `CN(Cc1ccco1)c1ncnc2ccc(-c3ccc4c(c3)OCO4)cc12`: 2.26% (inactive); for `NC(Cc1ccc(O)c(O)c1)C(=O)O` (stereo not given): 11.6% (inactive).
For the compound `COc1cc2ccc(=O)oc2cc1O`, the activity change, negative = inhibition is 6.76% (inactive).
Turning to `CC[C@@]12CCCN3CCc4c(n(c5ccccc45)[C@](O)(C(=O)OC)C1)[C@H]32`, the activity change, negative = inhibition was 0.0973% (inactive).
Take `N[C@H](Cn1ccc(=O)c(O)c1)C(=O)O`: the activity change, negative = inhibition is -2.6% (inactive).
On the same count and under the same terms, the same measure for `COc1ccc2[nH]cc(CCNc3ncnc4ccc(-c5ccccc5C#N)cc34)c2c1`: 4.54% (inactive); for `CC(=O)NC(C(=O)O)C(C)(C)SN=O` (stereo not given): 0.182% (inactive).
Still for that read-out and setting: the same measure for `CC(=O)Oc1ccccc1C(=O)Oc1ccccc1C(=O)O`: -0.43% (inactive).

The same experiment, now with this note: Drosophila S3 cells, BODIPY lipid droplet/cell ratio, laser cytometry; measured here: cell count channel max response; cells loaded with oleic acid.
`COc1ccc2[nH]cc(CCNc3ncnc4ccc(-c5ccc6c(c5)OCO6)cc34)c2c1`: the max response is -4.39%.
The same measure, in the same setting: the same measure for `COc1cccc(-c2cc(NCCc3c[nH]c4ccc(OC)cc34)ncn2)c1`: 8.88%; for `Nc1ccc(C(=O)O)c(O)c1` (tested in a mixture with another compound): 6.65%; for `COc1ccccc1CNc1ncnc2ccc(-c3ccccc3C#N)cc12`: 16.4%.
The same measure, in the same setting: the same measure for `Cc1ccccc1-c1ccc2ncnc(N(C)C)c2c1`: -2.12%; for `O=c1ccc2cc(O)c(O)cc2o1`: -16.4% and -4.98%.
With `CCCCCC/C=C\CCCCCCCc1cccc(O)c1C(=O)O`, the max response turned out to be 7.08%.
As to `COC(=O)c1c(C)cc(OC(=O)c2c(C)cc(O)c(C=O)c2O)c(C)c1O`, the max response is -15.4%.
The same measure, in the same setting: the same measure for `Cc1[nH]ccc2c1[nH]c1cc(=O)ccc12`: 11.1% and 0.549%.
On the same count and under the same terms, the same measure for `C=CCc1ccc(OC(=O)c2ccccc2)c(OC)c1`: 5.85%; for `CN(Cc1ccco1)c1ncnc2ccc(-c3ccc4c(c3)OCO4)cc12`: -9.61%; for `NC(Cc1ccc(O)c(O)c1)C(=O)O` (stereo not given): 4.16%.
Same read-out and setting: the same measure for `COc1cc2ccc(=O)oc2cc1O`: -18% and -2.53%; for `CC[C@@]12CCCN3CCc4c(n(c5ccccc45)[C@](O)(C(=O)OC)C1)[C@H]32`: 5.49% and 0.925% and 3.19%.
Consider `N[C@H](Cn1ccc(=O)c(O)c1)C(=O)O`, for which the max response was -5.27% and -11.5%.
The same measure, in the same setting: the same measure for `COc1ccc2[nH]cc(CCNc3ncnc4ccc(-c5ccccc5C#N)cc34)c2c1`: -13.6%; for `CC(=O)NC(C(=O)O)C(C)(C)SN=O` (stereo not given): 6.33%; for `CC(=O)Oc1ccccc1C(=O)Oc1ccccc1C(=O)O`: -2.66% and 0.474%.

The experiment is the same for the next values; noted with them: Drosophila S3 cells, BODIPY lipid droplet/cell ratio, laser cytometry; measured here: lipid channel max response; cells loaded with oleic acid.
As for `COc1ccc2[nH]cc(CCNc3ncnc4ccc(-c5ccc6c(c5)OCO6)cc34)c2c1`, the max response was -5.39%.
For `COc1cccc(-c2cc(NCCc3c[nH]c4ccc(OC)cc34)ncn2)c1`, the max response came out at 13.2%.
On the same count and under the same terms, the same measure for `Nc1ccc(C(=O)O)c(O)c1` (tested in a mixture with another compound): 22.7%.
With `COc1ccccc1CNc1ncnc2ccc(-c3ccccc3C#N)cc12`, the max response came out at 14.7%.
Same read-out and setting: the same measure for `Cc1ccccc1-c1ccc2ncnc(N(C)C)c2c1`: -3.73%; for `O=c1ccc2cc(O)c(O)cc2o1`: -18.9% and -8.28%.
Still for that read-out and setting: the same measure for `CCCCCC/C=C\CCCCCCCc1cccc(O)c1C(=O)O`: 17.7%.
Still for that read-out and setting: the same measure for `COC(=O)c1c(C)cc(OC(=O)c2c(C)cc(O)c(C=O)c2O)c(C)c1O`: -19%.
With `Cc1[nH]ccc2c1[nH]c1cc(=O)ccc12`, the max response was 9.17% and 10.7%.
Turning to `C=CCc1ccc(OC(=O)c2ccccc2)c(OC)c1`, the max response was 15.6%.
The same measure, in the same setting: the same measure for `CN(Cc1ccco1)c1ncnc2ccc(-c3ccc4c(c3)OCO4)cc12`: -5.56%; for `NC(Cc1ccc(O)c(O)c1)C(=O)O` (stereo not given): 20.4%.
Regarding `COc1cc2ccc(=O)oc2cc1O`, the max response is -21.2% and 0.189%.
The same measure, in the same setting: the same measure for `CC[C@@]12CCCN3CCc4c(n(c5ccccc45)[C@](O)(C(=O)OC)C1)[C@H]32`: 4.14% and 0.607% and 6.95%.
On the same count and under the same terms, the same measure for `N[C@H](Cn1ccc(=O)c(O)c1)C(=O)O`: -7.92% and -12.4%.
Still for that read-out and setting: the same measure for `COc1ccc2[nH]cc(CCNc3ncnc4ccc(-c5ccccc5C#N)cc34)c2c1`: -10.8%.
Turning to `CC(=O)NC(C(=O)O)C(C)(C)SN=O` (stereo not given), the max response was 9%.
On the same count and under the same terms, the same measure for `CC(=O)Oc1ccccc1C(=O)Oc1ccccc1C(=O)O`: -5.13% and 0.698%.

These data come from PubChem BioAssay (NCATS).
